Screens deposited in PubChem by ICCB-Longwood Screening Facility, Harvard Medical School.
Only some compounds are listed: those with a hit (about 0.52% of all), similar ones and a draw of the others.
S aureus helic – blocks Staphylococcus aureus DNA helicase; inhibition, % (concentration not given with the values); purified S. aureus helicase, fluorescence unwinding assay; hit rate 0.05% among 120,000; in the data active means inhibition above about 25%, passing the limit was not always enough
Sa growth 42C – S. aureus growth inhibition. S. aureus RN4220 growth, OD600, 20 h, 42 °C; active compounds read low. relative growth, % (test concentration not listed). hit rate 0.53% among 170,000. AID 720641;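 active means relative growth at most 50% at the other temperature and 20+ points below 30 °C, or under 10% at both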
Numbers stand for hits; – = inactive; · = no result given; ! = a repeat was not active.

SMILES	S aureus helic	Sa growth 42C
N#C/C(=C\c1ccco1)S(=O)(=O)c1ccc(Cl)cc1	–	–
CCCCOc1cccc2c1CCN(C)C2=O	–	–
Cc1ccc(/C(C#N)=C\c2cccs2)cc1	–	–
O=C(CCNS(=O)(=O)c1cccc2nsnc12)NC1CCCCC1	–	–
O=C(NCCNc1nccc(C(F)(F)F)n1)C1CC1	·	–
Cc1conc1NC(c1cccs1)c1ccc2cccnc2c1O (centres undefined)	–	3.1
OC(CNCc1ccccc1)Cn1c2ccc(Cl)cc2c2cc(Cl)ccc21 (centres undefined)	–	-0.9
CCCNC(=O)c1ccc2c(=O)n3nc(Nc4ccccc4CC)sc3nc2c1	–	–
Fc1ccc(Nc2nc3ccccc3nc2Nc2ccc(F)cc2)cc1	–	-0.4
O=C(O)CNCC(O)Cn1c2ccccc2c2ccccc21 (centres undefined)	–	–
COc1cccc(CNC(=O)Cc2cccc(OC)c2)c1	–	–
CCCN(CCC)Cn1nc(-c2ccc3c(c2)OCO3)oc1=S	–	39
Cc1ccc(S(=O)(=O)/N=C2\C=C(Sc3ncn[nH]3)C(=O)c3ccccc32)cc1	–	–
CCN(C(=O)Cc1c(C(=O)O)[nH]c2ccc(Cl)cc12)c1ccc(C)c(C)c1	–	–
COc1cccc(-n2nnnc2S(=O)(=O)Cc2ccccc2)c1	–	-1.1
Cc1cccc2nc(-c3ccccn3)c(Nc3ccc(F)cc3)n12	·	1.2
CC1CCCCC1n1cnc2cc(C(=O)O)ccc21 (centres undefined)	–	–
On1ccccc1=S	–	0.4
Cc1ccc(CCC(=O)Nc2ccc(C(C)C)cc2)o1	–	–
CCCS(=O)(=O)c1ncc(Cl)c(C(=O)N(Cc2ccccc2)Cc2ccco2)n1	·	1.2
O=c1cc(O)sc2ccccc12	–	–
Nc1nonc1C(=O)N/N=C/c1ccccc1	–	–
CC(C)(C)c1cc(C(c2ccc(O)cc2)N2CCOCC2)cc(C(C)(C)C)c1O (centres undefined)	–	-1.3
Cc1cccc(C)c1-n1nnnc1S(=O)(=O)Cc1ccccc1Cl	–	–
O=C(COC(=O)c1sc2ccccc2c1Cl)NC1CCCC1	–	–
SMILES	S aureus helic	Sa growth 42C
O=C1OC(c2ccccc2)=C/C1=C/c1ccc(Cl)cc1	–	–
CCN(Cc1ccccc1)C(=O)CSc1nncn2c1cc1occc12	–	–
O=S(=O)(Nc1cccc(Br)c1)c1ccc(Br)s1	–	–
Cc1cc(C)c(C#N)c(SCC(=O)NCCc2c[nH]c3ccccc23)n1	–	–
CCN1CCN(C(=O)N[C@@H](C(=O)N[C@@H]2C(=O)N3[C@@H]2SC(C)(C)[C@@H]3C(=O)O)c2ccccc2)C(=O)C1=O	·	-0.5
CC(C)(C)n1ncc2c(=O)n(NC(=O)Cc3ccccc3)cnc21	–	–
CCOC(=O)c1nnc(-c2ccc3c(c2)OCO3)o1	–	–
CC(=O)[C@]1(O)Cc2c(O)c3c(c(O)c2[C@@H](O[C@H]2C[C@H](N)[C@H](O)[C@H](C)O2)C1)C(=O)c1ccccc1C3=O	·	0.4
CCOC(=O)c1sc(-c2ccc(F)cc2)cc1N	–	48
COc1cccc(OCC(=O)NC(C(=O)O)C(C)C)c1 (centres undefined)	–	–
Cc1sc2nc(Nc3ccc(S(N)(=O)=O)cc3)sc(=O)c2c1C	–	·
COc1ccc(CCNC(=O)C(C#N)c2nc3ccccc3nc2N2CC(C)OC(C)C2)cc1OC (centres undefined)	–	–
CC(=O)Nc1ccc(C(=O)Nc2ccc(-c3nc4ccccc4o3)cc2)cc1	–	–
Cc1cc(=O)n(-c2nc3ccccc3[nH]2)[nH]1	–	8.3!
CC(=O)N1c2ccccc2NC2=C(C(=O)CC(C)(C)C2)C1c1cccnc1 (centres undefined)	–	–
Cc1cc(CNCc2ccc(CN(C)C)cc2)c(C)n1CC(C)C	–	–
CCCOC(=O)C(N)c1ccccc1 (centres undefined)	–	–
Cc1c(C(=O)O)[nH]c2c1/C(=N/N1CC(=O)NC1=O)CC(C)(C)C2	–	–
CCCCC(=O)Nc1nnc(-c2ccc(Cl)cc2)o1	–	-0.3
CCc1cc(=O)oc2c(O)c(O)ccc12	–	–
CC(C)COC(=O)N1c2ccccc2C=CC1OCC(C)C (centres undefined)	–	–
c1coc(C2=NCCN2)c1	–	–
CN1c2ccccc2N(C)C1c1ccc(O)cc1	–	-1.2
Cc1ccc(N2C(=O)CC(C3=C(N4CCOCC4)CCCC3)C2=O)cc1 (centres undefined)	–	–
COc1cccc(NC(=O)Cn2ccc3c(OC)cccc3c2=O)c1	–	–
SMILES	S aureus helic	Sa growth 42C
Cc1ccc(/C(C#N)=C\c2ccco2)cc1	–	42
Oc1ccc(N=Cc2ccccc2O)cc1	–	–
CCS(=O)(=O)c1ncc(Cl)c(C(=O)N(Cc2ccccc2)c2ccc(OC)cc2)n1	·	5.0
CC[C@H]1OC(=O)[C@H](C)[C@@H](O[C@H]2C[C@@](C)(OC)[C@@H](O)[C@H](C)O2)[C@H](C)[C@@H](O[C@@H]2O[C@H](C)C[C@H](N(C)C)[C@H]2O)[C@](C)(O)C[C@@H](C)/C(=N/OCOCCOC)[C@H](C)[C@@H](O)[C@]1(C)O	·	-0.5
CCC1(C)OC(=O)N2CCc3cc(OC)c(OC)cc3C21C (centres undefined)	–	–
CC1(C)S[C@@H]2[C@H](NC(=O)[C@H](N)c3ccccc3)C(=O)N2[C@H]1C(=O)O	·	-0.9!
CO[C@H]1/C=C/O[C@@]2(C)Oc3c(C)c(O)c4c(O)c(c(C=NN5CCN(C)CC5)c(O)c4c3C2=O)NC(=O)/C(C)=C\C=C\C(C)[C@H](O)[C@@H](C)[C@@H](O)[C@@H](C)[C@@H](OC(C)=O)[C@@H]1C (some centres undefined)	·	1.3
C=CCN(CC=C)Cn1nc(Nc2ccccc2F)sc1=S	–	–
C[n+]1ccc(/C=C\c2ccco2)c2ccccc21	–	3.2
CCC(C)(C)NC(=O)c1ccc2c(c1)N(CC#N)C(=O)C(C)(C)O2	–	–
O/N=C/c1ccco1	–	–
S=c1[nH]c2c(Cl)cc(Cl)cc2o1	–	3.3
O=S(=O)(c1ccc(Cl)cc1)C(F)(F)F	–	–
